# MEKK2 mut-MEK5: signal of MEK5 binding to mutant human MEKK2 PB1 domain | percent response, % at 10 µM | bead flow cytometry, Alexa488-MEK5 binding to MEKK2 mutant | 290,000 compounds, 0.35% hits | AID 1530; in the data active means percent response above about 24%, passing the limit was not always enough
# MEKK3 PB1 HTS: modulators (inhibitors or enhancers) of MEK5 binding to human MEKK3 PB1 domain | bead-based flow cytometry, Alexa488-MEK5 binding to MEKK3; actives lie on both sides; 0 = blocked by unlabeled MEK5, 100 = vehicle | binding response (% of control), % at 10 µM | 290,000 compounds, 1.4% hits | AID 1529;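 active means binding response more than 3 SD above or below the average of its plate-row segment, actives on both sides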;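 further: Alexa488 bead fluorescence after subtracting the streptavidin-only scavenger bead signal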
# MEKK2wt PB1 HTS: raises or lowers MEK5 binding to wildtype human MEKK2 PB1 domain; Q9Y2U5; bead flow cytometry, Alexa488-MEK5 binding to MEKK2 WT; actives lie on both sides; binding response (% of control), % at 10 µM; 290,000 compounds, 1.1% hits; in the data active means binding response below about 67% or above about 130%
# GRK2 inh: inhibitors of human GRK2 displacing RNA aptamer | P25098 | bead flow cytometry, FAM-aptamer displacement from GRK2 | inhibition of aptamer binding, % at 10 µM | 330,000 compounds, 0.59% hits | AID 488847;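 active means inhibition of aptamer binding above 40%, roughly 3 SD of noise, on plates passing a quality check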;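 further: median bead fluorescence of bound FAM aptamer so fluorescent compounds give negative values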
# Target sequence (P25098 whole entry, looked up): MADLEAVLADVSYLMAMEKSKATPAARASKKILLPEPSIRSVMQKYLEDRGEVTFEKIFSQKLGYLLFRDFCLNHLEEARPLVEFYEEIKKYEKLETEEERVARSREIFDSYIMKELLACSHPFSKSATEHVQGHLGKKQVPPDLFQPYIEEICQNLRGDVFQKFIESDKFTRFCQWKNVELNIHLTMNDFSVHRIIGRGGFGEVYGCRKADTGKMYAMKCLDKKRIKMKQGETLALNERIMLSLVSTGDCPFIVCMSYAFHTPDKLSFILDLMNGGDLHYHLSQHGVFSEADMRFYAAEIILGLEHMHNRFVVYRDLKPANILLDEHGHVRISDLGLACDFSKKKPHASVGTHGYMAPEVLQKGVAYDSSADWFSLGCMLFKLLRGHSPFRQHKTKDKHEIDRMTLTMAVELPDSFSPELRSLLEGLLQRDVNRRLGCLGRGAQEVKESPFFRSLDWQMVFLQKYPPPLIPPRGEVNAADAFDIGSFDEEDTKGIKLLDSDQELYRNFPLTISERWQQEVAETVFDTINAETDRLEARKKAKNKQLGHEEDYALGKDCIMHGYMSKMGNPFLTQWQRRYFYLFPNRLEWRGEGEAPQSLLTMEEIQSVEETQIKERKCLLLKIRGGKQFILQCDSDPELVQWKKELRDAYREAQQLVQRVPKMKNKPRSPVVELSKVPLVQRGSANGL
# MEKK2wt confirm: raises or lowers MEK5 binding to wildtype human MEKK2, retest; bead flow cytometry, Alexa488-MEK5 binding to MEKK2 WT; actives lie on both sides; shares compounds with MEKK3 PB1 HTS; AID 1892; 5,900 compounds, 2.4% hits; binding response (% of control), % at 10 µM; in the data active means binding response below about 16% or above about 210%; inactive means in between
# MEKK2mut-MEK5: signal of MEK5 binding to mutant human MEKK2, retest | shares compounds with MEKK3 PB1 HTS | AID 1893 | percent response, % at 10 µM | bead flow cytometry, Alexa488-MEK5 binding to MEKK2 mutant | 5,900 compounds, 2% hits; in the data active means percent response mostly above about 71%, no sharp cut-off; inactive means mostly below about 38%;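 further: higher means compound restores mutant binding toward wildtype level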
# MEKK3-MEK5 inh: confirmation of inhibitors of MEK5 binding to human MEKK3; bead flow cytometry, Alexa488-MEK5 binding to MEKK3; hits give low values; 5,900 compounds, 1.8% hits; AID 1894; shares compounds with MEKK3 PB1 HTS; binding response (% of control), % at 10 µM;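 active means binding response below 72% of control, or above a set upper limit, though filed actives all read lower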;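 further: 100% = DMSO only wells and 0% = binding blocked by excess unlabeled MEK5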
# Starred values were filed as active, the others as inactive; . = no result given; [ ] = remark or other dose. Hits are enriched below; roughly 2.5% of the tested compounds scored in any of these assays.
SMILES,MEKK2 mut-MEK5,MEKK3 PB1 HTS,MEKK2wt PB1 HTS,GRK2 inh,MEKK2wt confirm,MEKK2mut-MEK5,MEKK3-MEK5 inh
Nc1c(Cl)cnn(-c2ccccc2)c1=O,.,.,.,0,.,.,.
Cc1cc(N)ccc1N1CCCC1,6,71*[inhibitor],94,0,99,2,91
COc1ccc(-c2nsc3c(N4CCCC4)ncnc23)cc1,-15,-1.0*[inhibitor],-2.0*[inhibitor],3,98,-2,98
Nc1nc(Cl)cc(Sc2ccc3ccccc3c2)n1,26*,115,119,0,111,4,106
CCOC(=O)c1ccc(NC(=O)CSc2nnc(C3CCCCC3)n2C)cc1,7,126*,96,0,98,-2,97
Cc1cccc(C)c1OCC(O)CN1CCC(CN2C(=O)c3cccc4cccc(c34)C2=O)CC1 (stereo not drawn),20,97,150*,0,134,48,104
COc1ccc(Cl)cc1N1C(=O)C2CCCN2C1c1cccc(F)c1 (stereo not drawn),-1,95,94,0,.,.,.
C/C(Cn1cnc([N+](=O)[O-])n1)=N\NC(=O)c1cccnc1,3,110,109,4,.,.,.
Nc1nc(SCC(=O)Nc2ccccc2C(F)(F)F)[nH]c(=O)c1-c1ccccc1,-5,97,94,6,.,.,.
CC1(C)CC(=O)C2=C(C1)N1C(=C(C#N)C2c2ccc(Cl)cc2)N=C(N)c2ccccc21 (stereo not drawn),-14,1.0*[inhibitor],2.0*[inhibitor],4,93,-3,101
CCN(CC)C(=O)CC(c1ccc(OC)cc1)c1c(OC)cc(OC)c2ccc(=O)oc12 (stereo not drawn),4,117,145*,.,102,2,100
CC1CCCC/C1=N\NC(=S)Nc1cccnc1 (stereo not drawn),-45,4.0*[inhibitor],6.0*[inhibitor],0,107,10,101
CCN(CC)CCCNC(=O)c1cc2c(Cl)nc3ccccc3c2s1,54*,105,152*,0,130,15,108
CCCOc1ccc(C2NC(=O)NC2=O)cc1 (stereo not drawn),8,123*,120,4,108,3,108
O=C(Cn1cc(/C=N/NC(=O)c2cccc3ccccc23)c2ccccc21)Nc1ccc(F)cc1,-14,38*[inhibitor],38*[inhibitor],1,100,-5,100
CCOC(=O)C1=C(C)Nc2ccccc2N=C1NC(=O)c1cccc(S(=O)(=O)N(C)C)c1,-24,3.0*[inhibitor],3.0*[inhibitor],0,103,1,103
O=C(O)C(c1ccccc1)N1C(=O)/C(=C\c2ccc(-c3ccccc3Cl)o2)SC1=S (stereo not drawn),-8,97,90,0,.,.,.
O=C(O)CC(CP(=O)(c1ccccc1)c1ccccc1)C(=O)O (stereo not drawn),8,106,107,18,.,.,.
CCCn1c(SCC(=O)c2c[nH]c3ccccc23)nnc1-c1ccncc1,3,71*[inhibitor],75,17,98,-5,96
CC(C)CC(=O)Nc1nnc(SCC(=O)NCc2ccco2)s1,2,99,100,2,.,.,.
Cc1ccc(P(=O)(CSC(=N)N)c2ccc(C)cc2)cc1,2,133*,108,0,101,-7,100
COc1ccccc1CNC(=O)c1ccc(OCc2c(C)noc2C)c(OC)c1,-42,2.0*[inhibitor],1.0*[inhibitor],2,105,1,102
CCN(CC)S(=O)(=O)c1ccc(OC)c(NC(=O)c2cc3c(=O)n4ccccc4nc3s2)c1,0,130*,104,10,102,-1,105
Cc1[nH]nc2c1C1(CCC3(CC1)OCCO3)C(C#N)=C(N)O2,-20,1.0*[inhibitor],-3.0*[inhibitor],0,104,12,103
COCCNC(=O)CN(C)S(=O)(=O)c1ccc2c(c1)OCCO2,-14,7.0*[inhibitor],11*[inhibitor],0,104,3,106
SMILES,MEKK2 mut-MEK5,MEKK3 PB1 HTS,MEKK2wt PB1 HTS,GRK2 inh,MEKK2wt confirm,MEKK2mut-MEK5,MEKK3-MEK5 inh
COc1ccc(SC[C@H](Cc2ccccc2)N2CCN(C)CCC2=O)cc1,4,120,143*,0,117,20,107
O=C(COC(=O)Cc1ccccc1F)Nc1ccc2c(c1)OCCO2,0,138*,107,3,101,-6,102
CN1CCN(C(=O)c2ccc3c(c2)OCCO3)CC1,6,98,108,2,.,.,.
O=C(COC(=O)Cn1cnc2ccccc2c1=O)Nc1ccc2c(c1)OCO2,0,100,99,1,.,.,.
CCOC(=O)CSc1ncc(-c2ccc([N+](=O)[O-])cc2)[nH]1,1,134*,105,0,98,2,103
O=C(/C=C/c1ccc(Cl)cc1)Nn1c(-c2cccs2)nc2ccccc2c1=O,0,131*,105,1,103,4,105
CC(=O)C1=C(C)NC(SCC(N)=O)=C(C#N)C1c1cccnc1 (stereo not drawn),8,110,107,0,.,.,.
Cc1ccccc1C(=O)c1cccn1CC(=O)NCCN1CCN(c2cccc(C)c2C)CC1,10,104,144*,0,133,25,107
COCCN(C(=O)c1csnn1)C(C(=O)NC1CCCCC1)c1ccc(C)cc1 (stereo not drawn),5,103,102,2,.,.,.
COc1ccc(S(=O)(=O)Nc2ccc3c(c2)n(C)c(=O)n3C)cc1OC,-4,102,99,0,.,.,.
Cc1ccccc1OCC(O)CNC1CCC(NCC(O)COc2ccccc2C)CC1 (stereo not drawn),76*,111,219*,0,207*,70*,111
CN(C)CCNc1ncnc2c1sc1nc(-c3ccccc3)c3c(c12)CCCC3,61*,102,201*,0,209*,66,105
CCCN1CCc2c(sc(NC(=O)CCS(=O)(=O)c3ccccc3)c2C(N)=O)C1,1,103,104,1,.,.,.
CCN1CCN(C(=O)C2CCN(c3nnc(-n4c(C)ccc4C)s3)CC2)CC1,2,100,104,0,.,.,.
Cc1nn2c(N3CCN(CCO)CC3)c3c(nc2c1-c1ccccc1)CCCC3,10,107,126,0,.,.,.
O=C(O)CSc1nc(SCc2ccccc2Cl)nc2c1CCCC2,10,122*,125,0,103,0,103
Cc1ccc(NC(=O)C(NC2CCCC2)c2ccccc2)cc1Cl (stereo not drawn),37,105,142*,5,115,9,102
CCNC(=S)NC1CC2CCCC(C1)N2Cc1ccc(C)cc1 (stereo not drawn),15,108,116,0,.,.,.
CC(C)(C)n1nc2c(c1NC(=O)CCCc1ccccc1)CS(=O)C2 (stereo not drawn),8,110,109,0,.,.,.
Cc1nonc1C(=O)N/N=C/c1ccc(O)cc1O,1,119,106,0,.,.,.
COCCN(C(=O)c1ccc(C#N)cc1)c1c(N)n(Cc2ccccc2)c(=O)[nH]c1=O,.,.,.,1,.,.,.
CS(=O)(=O)N(CC(=O)Nc1ccc(Br)cc1)C1CCCCC1,8,102,110,0,.,.,.

# High-throughput results (PubChem)
